In PubChem BioAssay (NCATS):
Inconclusive results are not listed. Unmarked numbers belong to inactive results. Unless noted, calls follow the shape of the dose curve; as a rule, active = well fitted activation curve with a large enough effect in the main read-out, with a control signal flat (not every such curve was filed as active); inconclusive = small, poorly fitted or top-dose-only effect, or effect the other way, or a change in a side signal; inactive = flat fitted curve, though single readings scatter.

The compounds below were run against Mitogen-activated protein kinase 10 (Mus musculus) (UniProt Q61831) (assay: JNK3 AlphaScreen Assay (AID 530; active = well fitted curve in either direction with a large enough effect, not every such curve was filed as active;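 also: kinase came from lysate of stimulated human HepG2 cells; signal reports phosphorylation of biotinylated GST-cJun 1-79 at Ser73 with 10 µM ATP; % is scaled to controls: 0 for no effect and ±100 for the full control effect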)). Details: JNK3 lysate, c-Jun phosphorylation; series mostly up to 57.1 µM; activity change, negative = inhibition: at the top concentration.
In short: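 qHTS titrations with 15 min compound pre-incubation before adding ATP (10 uM final). Read-out: AlphaScreen of Ser73-phosphorylated biotin-GST-cJun using HepG2 lysate JNK3 activated by IL-1β and TNFα.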
Cc1noc(C)c1C(=O)N1CCC[C@@]2(CCN(C(=O)NC(C)C)C2)C1 was tested, and the “activity change, negative = inhibition” value was -2.23%.
COCC(=O)N1CCC2(CC1)CN(C(=O)Nc1cccc(C#N)c1)C2 was tested, and the “activity change, negative = inhibition” value was 5.71%.
With Cc1noc(C)c1C(=O)N1CCC2(CCN(C(=O)NC(C)C)CC2)CC1 the “activity change, negative = inhibition” value was -3.49%.
O=C(Nc1ccccc1)N1CC[C@@]2(CCCN(C(=O)c3ccco3)C2)C1 was tested, and the “activity change, negative = inhibition” value was 6.03%.
For CC(=O)N1CCC2(CCCN(c3ccccn3)C2)CC1, the “activity change, negative = inhibition” value was 6.31%.
CC(=O)N1CCC2(CCN(Cc3ccncc3)CC2)CC1 was tested, and the “activity change, negative = inhibition” value was 3.77%.
O=C(Nc1cccc(F)c1)N1CCC2(CCNCC2)CC1 was tested, and the “activity change, negative = inhibition” value was -0.239%.
With COCC(=O)N1CCC2(CC1)CN(C(=O)Nc1cccc(F)c1)C2 the “activity change, negative = inhibition” value was 20.4%.
In the case of COCC(=O)N1CCC2(CC1)CN(Cc1cc(C(F)(F)F)cc(C(F)(F)F)c1)C2, the “activity change, negative = inhibition” value is reported as 2.37%.
COCC(=O)N1CCC2(CCCN(C(=O)Nc3cccc(F)c3)C2)CC1 was tested, and the “activity change, negative = inhibition” value was -0.0746%.
For COCC(=O)N1CCC2(CC1)CN(C(=O)Nc1ccc(OC)cc1)C2, the “activity change, negative = inhibition” value was -2.84%.
In the case of Cn1cccc1C(=O)N1CCC2(CC1)CN(C(=O)Nc1ccccc1)C2, the “activity change, negative = inhibition” value is reported as -2.72%.
In the case of COC(=O)N1CCC[C@@]2(CCN(C(=O)Nc3ccccc3)C2)C1, the “activity change, negative = inhibition” value is reported as 5%.
With O=C(c1ccncc1)N1CCC2(CC1)CN(c1ncccn1)C2 the “activity change, negative = inhibition” value was 2.96%.
CC(C)NC(=O)N1CCC2(CC1)CCN(C(=O)c1ccco1)CC2 was tested, and the “activity change, negative = inhibition” value was -0.437%.
O=C(Nc1ccccc1)N1CC2(CCN(C(=O)c3ccco3)CC2)C1 was tested, and the “activity change, negative = inhibition” value was 5.04%.
With COc1ccccc1CN1CCCC2(CCNCC2)C1 the “activity change, negative = inhibition” value was 2.1%.
For COC(=O)N1CCC[C@@]2(CCN(c3ccccn3)C2)C1, the “activity change, negative = inhibition” value was -1.04%.
For Cn1cccc1C(=O)N1CCC2(CCN(C(=O)Nc3cccc(F)c3)CC2)CC1, the “activity change, negative = inhibition” value was -4.99%.
O=C(c1csnn1)N1CCC2(CC1)CN(Cc1cc(C(F)(F)F)cc(C(F)(F)F)c1)C2 was tested, and the “activity change, negative = inhibition” value was 0.145%.
For O=C(Nc1ccccc1)N1CCC2(CC1)CCN(C(=O)c1csnn1)CC2, the “activity change, negative = inhibition” value was -3.26%.
For CN1CCC2(CC1)CCN(C(=O)c1cc(C(F)(F)F)cc(C(F)(F)F)c1)CC2, the “activity change, negative = inhibition” value was 4.46%.
CC(=O)N1CCC2(CCN(Cc3nccs3)CC2)CC1 was tested, and the “activity change, negative = inhibition” value was -7.53%.
COc1ccccc1CN1CCC2(CC1)CCN(C(C)=O)CC2 was tested, and the “activity change, negative = inhibition” value was 0.908%.
CS(=O)(=O)N1CCC2(CCN(C(=O)Nc3cccc(C#N)c3)CC2)CC1 was tested, and the “activity change, negative = inhibition” value was -21%.
COc1ccc(NC(=O)N2CCC3(CC2)CCN(C(=O)c2cnccn2)CC3)cc1 was tested, and the “activity change, negative = inhibition” value was -18.4%.
O=C(c1ccco1)N1CCC2(CC1)CCN(c1ccccc1)CC2 was tested, and the “activity change, negative = inhibition” value was -19.9%.
With COc1ccc(NC(=O)N2CC[C@@]3(CCCNC3)C2)cc1 the “activity change, negative = inhibition” value was -6.28%.
With Cc1noc(C)c1C(=O)N1CCC[C@@]2(CCN(c3ncccn3)C2)C1 the “activity change, negative = inhibition” value was -3.77%.
For COC(=O)N1CCC2(CC1)CN(C(=O)Nc1ccccc1)C2, the “activity change, negative = inhibition” value was 2.04%.
With COCC(=O)N1CCC2(CC1)CCN(C(=O)Nc1cccc(F)c1)CC2 the “activity change, negative = inhibition” value was -1.53%.
With O=C(Nc1ccccc1)N1CCC2(CC1)CCN(C(=O)c1cnccn1)CC2 the “activity change, negative = inhibition” value was 0.48%.
With COC(=O)N1CCC2(CCN(Cc3nccs3)CC2)CC1 the “activity change, negative = inhibition” value was -0.277%.
COc1ccc(NC(=O)N2CC3(CCN(C(=O)c4ccco4)CC3)C2)cc1 was tested, and the “activity change, negative = inhibition” value was 4.67%.
With COc1ccc(NC(=O)N2CC3(CCN(C(=O)c4c(C)noc4C)CC3)C2)cc1 the “activity change, negative = inhibition” value was -4.3%.
CC(C)NC(=O)N1CC[C@@]2(CCCN(C(=O)c3cccn3C)C2)C1 was tested, and the “activity change, negative = inhibition” value was -0.825%.
In the case of FC(F)(F)c1cc(CN2CC3(CCNCC3)C2)cc(C(F)(F)F)c1, the “activity change, negative = inhibition” value is reported as 5.1%.
In the case of O=C(Nc1cccc(F)c1)N1CC2(CCN(S(=O)(=O)c3ccccc3)CC2)C1, the “activity change, negative = inhibition” value is reported as -1.53%.
For COCC(=O)N1CCC[C@@]2(CCN(c3ncccn3)C2)C1, the “activity change, negative = inhibition” value was -6.96%.

What follows are compounds tested against 3',5'-cyclic-AMP phosphodiesterase 4B (Homo sapiens) (UniProt Q07343) (assay: qHTS Assay for Inhibitors of PDE-IV (AID 607; also: % of control where 0% means no effect)). Details: HEK293 ACTOne CNG channel cells, membrane potential fluorescence; series mostly up to 22.9 µM; activation (PDE inhibition): at the top concentration.
Sequence of 3',5'-cyclic-AMP phosphodiesterase 4B (Homo sapiens) (Q07343 whole entry, looked up): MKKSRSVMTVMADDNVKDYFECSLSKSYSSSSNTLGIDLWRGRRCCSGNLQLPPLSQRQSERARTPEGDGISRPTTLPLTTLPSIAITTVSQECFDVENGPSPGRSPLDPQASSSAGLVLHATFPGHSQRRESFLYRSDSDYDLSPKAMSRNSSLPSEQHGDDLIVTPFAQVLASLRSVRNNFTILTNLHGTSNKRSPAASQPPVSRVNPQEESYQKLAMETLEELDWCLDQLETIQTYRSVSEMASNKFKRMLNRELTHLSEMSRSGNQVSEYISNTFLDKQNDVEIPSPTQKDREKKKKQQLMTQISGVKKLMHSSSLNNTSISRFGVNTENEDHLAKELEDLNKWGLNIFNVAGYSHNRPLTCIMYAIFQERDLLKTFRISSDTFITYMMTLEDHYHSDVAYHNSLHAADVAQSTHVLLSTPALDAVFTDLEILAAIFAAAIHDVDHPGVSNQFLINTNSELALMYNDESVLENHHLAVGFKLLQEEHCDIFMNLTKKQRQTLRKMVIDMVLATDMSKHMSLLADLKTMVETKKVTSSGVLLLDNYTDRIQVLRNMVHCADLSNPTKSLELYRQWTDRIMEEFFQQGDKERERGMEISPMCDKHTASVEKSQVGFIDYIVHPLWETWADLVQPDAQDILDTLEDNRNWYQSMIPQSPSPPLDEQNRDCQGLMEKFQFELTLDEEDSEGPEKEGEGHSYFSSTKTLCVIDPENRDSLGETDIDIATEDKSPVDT
In short: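 ACTOne HEK293 cells carry a modified cAMP-gated CNG channel and express endogenous PDE4; plated 1000 cells/well, compounds up to 22.9 uM final. Membrane-potential dye fluorescence (ex 535/em 590) was read; parental cells received 10 uM forskolin + 100 uM RO 20-1724.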
Cc1noc(C)c1C(=O)N1CCC[C@@]2(CCN(C(=O)NC(C)C)C2)C1 was tested, and the “activation (PDE inhibition)” value was 8.06%.
COCC(=O)N1CCC2(CC1)CN(C(=O)Nc1cccc(C#N)c1)C2 was tested, and the “activation (PDE inhibition)” value was -4.49%.
With Cc1noc(C)c1C(=O)N1CCC2(CCN(C(=O)NC(C)C)CC2)CC1 the “activation (PDE inhibition)” value was 4.27%.
For O=C(Nc1ccccc1)N1CC[C@@]2(CCCN(C(=O)c3ccco3)C2)C1, the “activation (PDE inhibition)” value was 7.18%.
For CC(=O)N1CCC2(CCCN(c3ccccn3)C2)CC1, the “activation (PDE inhibition)” value was 13%.
For CC(=O)N1CCC2(CCN(Cc3ccncc3)CC2)CC1, the “activation (PDE inhibition)” value was 2.13%.
With O=C(Nc1cccc(F)c1)N1CCC2(CCNCC2)CC1 the “activation (PDE inhibition)” value was 4.59%.
For COCC(=O)N1CCC2(CC1)CN(C(=O)Nc1cccc(F)c1)C2, the “activation (PDE inhibition)” value was -21.9%.
COCC(=O)N1CCC2(CC1)CN(Cc1cc(C(F)(F)F)cc(C(F)(F)F)c1)C2 was tested, and the “activation (PDE inhibition)” value was -0.373%.
In the case of COCC(=O)N1CCC2(CCCN(C(=O)Nc3cccc(F)c3)C2)CC1, the “activation (PDE inhibition)” value is reported as 3.72%.
COCC(=O)N1CCC2(CC1)CN(C(=O)Nc1ccc(OC)cc1)C2 was tested, and the “activation (PDE inhibition)” value was 12.8%.
For Cn1cccc1C(=O)N1CCC2(CC1)CN(C(=O)Nc1ccccc1)C2, the “activation (PDE inhibition)” value was 0.767%.
In the case of COC(=O)N1CCC[C@@]2(CCN(C(=O)Nc3ccccc3)C2)C1, the “activation (PDE inhibition)” value is reported as 4.67%.
With O=C(c1ccncc1)N1CCC2(CC1)CN(c1ncccn1)C2 the “activation (PDE inhibition)” value was -11.7%.
With CC(C)NC(=O)N1CCC2(CC1)CCN(C(=O)c1ccco1)CC2 the “activation (PDE inhibition)” value was 12.5%.
O=C(Nc1ccccc1)N1CC2(CCN(C(=O)c3ccco3)CC2)C1 was tested, and the “activation (PDE inhibition)” value was 9.32%.
With COc1ccccc1CN1CCCC2(CCNCC2)C1 the “activation (PDE inhibition)” value was 16.9%.
In the case of COC(=O)N1CCC[C@@]2(CCN(c3ccccn3)C2)C1, the “activation (PDE inhibition)” value is reported as 10.4%.
For Cn1cccc1C(=O)N1CCC2(CCN(C(=O)Nc3cccc(F)c3)CC2)CC1, the “activation (PDE inhibition)” value was 3.8%.
For O=C(c1csnn1)N1CCC2(CC1)CN(Cc1cc(C(F)(F)F)cc(C(F)(F)F)c1)C2, the “activation (PDE inhibition)” value was -7.78%.
O=C(Nc1ccccc1)N1CCC2(CC1)CCN(C(=O)c1csnn1)CC2 was tested, and the “activation (PDE inhibition)” value was 16.1%.
For CN1CCC2(CC1)CCN(C(=O)c1cc(C(F)(F)F)cc(C(F)(F)F)c1)CC2, the “activation (PDE inhibition)” value was 12.8%.
CC(=O)N1CCC2(CCN(Cc3nccs3)CC2)CC1 was tested, and the “activation (PDE inhibition)” value was 12.8%.
In the case of COc1ccccc1CN1CCC2(CC1)CCN(C(C)=O)CC2, the “activation (PDE inhibition)” value is reported as -5.67%.
In the case of CS(=O)(=O)N1CCC2(CCN(C(=O)Nc3cccc(C#N)c3)CC2)CC1, the “activation (PDE inhibition)” value is reported as 1.73%.
With COc1ccc(NC(=O)N2CCC3(CC2)CCN(C(=O)c2cnccn2)CC3)cc1 the “activation (PDE inhibition)” value was 5.44%.
O=C(c1ccco1)N1CCC2(CC1)CCN(c1ccccc1)CC2 was tested, and the “activation (PDE inhibition)” value was -1.57%.
In the case of COc1ccc(NC(=O)N2CC[C@@]3(CCCNC3)C2)cc1, the “activation (PDE inhibition)” value is reported as 9.86%.
For Cc1noc(C)c1C(=O)N1CCC[C@@]2(CCN(c3ncccn3)C2)C1, the “activation (PDE inhibition)” value was 2.73%.
In the case of COC(=O)N1CCC2(CC1)CN(C(=O)Nc1ccccc1)C2, the “activation (PDE inhibition)” value is reported as -2.67%.
For COCC(=O)N1CCC2(CC1)CCN(C(=O)Nc1cccc(F)c1)CC2, the “activation (PDE inhibition)” value was 2.6%.
O=C(Nc1ccccc1)N1CCC2(CC1)CCN(C(=O)c1cnccn1)CC2 was tested, and the “activation (PDE inhibition)” value was 8.83%.
With COC(=O)N1CCC2(CCN(Cc3nccs3)CC2)CC1 the “activation (PDE inhibition)” value was 3.02%.
In the case of COc1ccc(NC(=O)N2CC3(CCN(C(=O)c4ccco4)CC3)C2)cc1, the “activation (PDE inhibition)” value is reported as -1.25%.
COc1ccc(NC(=O)N2CC3(CCN(C(=O)c4c(C)noc4C)CC3)C2)cc1 was tested, and the “activation (PDE inhibition)” value was -3.04%.
In the case of CC(C)NC(=O)N1CC[C@@]2(CCCN(C(=O)c3cccn3C)C2)C1, the “activation (PDE inhibition)” value is reported as 0.0125%.
For FC(F)(F)c1cc(CN2CC3(CCNCC3)C2)cc(C(F)(F)F)c1, the “activation (PDE inhibition)” value was 12.2%.
In the case of O=C(Nc1cccc(F)c1)N1CC2(CCN(S(=O)(=O)c3ccccc3)CC2)C1, the “activation (PDE inhibition)” value is reported as -0.804%.
In the case of COCC(=O)N1CCC[C@@]2(CCN(c3ncccn3)C2)C1, the “activation (PDE inhibition)” value is reported as 26.4%.
